High-throughput results deposited in PubChem BioAssay by National Center for Advancing Translational Sciences (NCATS).
Hits are enriched below; roughly 0.37% of the tested compounds scored in any of these assays.
A-T KAP1 phos – candidate therapy for ataxia-telangiectasia. F2112 A-T fibroblasts, KAP-1 phosphorylation AlphaLISA; neocarzinostatin DNA damage 30 min before lysis. Potency, µM (titrated, usually from 57.5 µM), actives largely listed as activators. 0.19% of 320,000 active; note: nearly all actives have a fitted effect of over 45% in size
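ATM-like activity read as KAP-1 phosphorylation via AlphaLISA donor/acceptor antibody pairs after lysis and 6 hr at 25C. Cells were ATM-null patient fibroblasts (F2112, hTERT), dosed 60 min, then exposed to the DSB inducer NCS for 30 min.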
TSG101-PTAP inh – blocks PTAP/TSG101 interaction to inhibit HIV-1 budding. Q99816. AID 493005. 340,000 tested, under 10 active. Fluorescence polarization, FITC-PTAP peptide / Tsg101 binding. Potency, µM (titrated, usually from 115 µM), usual class: inhibitors; active = well fitted inhibition curve with a large enough effect in the main read-out, with a control signal flat, not every such curve was filed as active; inconclusive = small, poorly fitted or top-dose-only effect, or effect the other way, or a change in a side signal; inactive = no such curve, though single readings can be large or run the other way
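Steps: Tsg101 binding domain dispensed (10 uM final), compounds pinned in DMSO, FITC-labeled PTAP-motif peptide added (50 nM final); after 20 min binding at room temperature, polarization measured.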
S-ASM inh – human S-ASM enzyme inhibition; P17405; placental ASM, HMU-PC fluorogenic substrate, 60 min; Potency, µM (doses to about 57.5 µM), actives largely listed as inhibitors; 0.006% of 340,000 active
Target sequence (P17405 47-631 limits assumed): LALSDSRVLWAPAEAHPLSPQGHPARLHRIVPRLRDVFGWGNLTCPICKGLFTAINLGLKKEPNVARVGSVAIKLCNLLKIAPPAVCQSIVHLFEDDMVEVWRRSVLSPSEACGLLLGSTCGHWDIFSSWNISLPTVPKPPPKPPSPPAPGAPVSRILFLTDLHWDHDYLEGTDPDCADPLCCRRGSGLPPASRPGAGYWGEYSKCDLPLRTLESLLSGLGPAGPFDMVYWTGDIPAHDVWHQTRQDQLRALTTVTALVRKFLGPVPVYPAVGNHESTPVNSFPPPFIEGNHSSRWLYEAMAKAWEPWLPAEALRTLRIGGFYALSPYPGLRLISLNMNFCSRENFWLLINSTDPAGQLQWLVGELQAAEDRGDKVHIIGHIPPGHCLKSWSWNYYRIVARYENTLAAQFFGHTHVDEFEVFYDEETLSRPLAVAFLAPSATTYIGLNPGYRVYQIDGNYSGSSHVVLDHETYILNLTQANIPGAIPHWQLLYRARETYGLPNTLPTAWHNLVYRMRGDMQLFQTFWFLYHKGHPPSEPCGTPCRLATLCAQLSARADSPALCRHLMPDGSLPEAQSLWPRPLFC
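Steps: dispense placental human ASM, pin compound, wait 10 min at room temperature, add HMU-PC0 substrate at 9 uM final, incubate 60 min at 37 °C, add stop solution raising pH to 10, read fluorescence.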
TRPV1 ag – activates the human vanilloid receptor TRPV1; TRPV1-expressing cells, Fluo-8 calcium influx, agonist mode; AID 540275; 0.19% of 320,000 active; Q8NER1; activation, % at 8.33 µM; in the data active = activation above about 80%; inconclusive = between about 30% and that limit
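TRPV1-expressing cells were cultured overnight at 35.5C and loaded with Fluo-8 calcium dye for 40 to 90 min at room temperature. After a 10 s baseline, compound was added and calcium influx was read kinetically for 3 min (ex 480/em 520 nm).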
TRPV1 potentiator – human TRPV1 potentiation. TRPV1-expressing cells, Fluo-8 calcium influx, capsaicin EC20 potentiation. 0.02% of 320,000 active. AID 540277. Q8NER1. potentiation, % at 8.33 µM; in the data active = potentiation above about 80%; inconclusive = between about 30% and that limit
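Cells expressing TRPV1 were dye-loaded with Fluo-8 and read kinetically: 10 s baseline, 3 min after compound (agonist portion), then 2 min after EC20 capsaicin (allosteric enhancer portion). Calcium-bound dye fluorescence at 480/520 nm.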
Of the large screens only hits and unclear results are named; the others gave an inactive call. Unless noted, calls come from the whole dose curve; as a rule, active = well fitted curve in the direction sought with a large enough effect; inconclusive = small, poorly fitted or top-dose-only effect, or another doubt; inactive = no such curve, though single readings can be large; an effect the other way counts as inactive or inconclusive.

Cc1cc(OCC(=O)Nc2ccc(S(=O)(=O)N3CCN(C)CC3)cc2)ccc1Br	none (no result: S-ASM inh)
COc1ccc2c(c1)CCc1c-2n[nH]c1C(=O)NCCC(C)C	TRPV1 potentiator inconclusive
CCN(CC)c1ccc(NC(=O)c2cc3ccccc3o2)c(C)c1	TRPV1 ag 83
O=c1oc2ccccc2c2c1C1O[C@](c3ccsc3)(Cc3ccccc31)O2	TRPV1 potentiator inconclusive (no result: TSG101-PTAP inh, S-ASM inh)
CCN(C(=O)c1cc2c(=O)n3ccccc3nc2n1C)C1CCCCC1	A-T KAP1 phos inconclusive, TRPV1 ag inconclusive
Cc1ccc(-n2c(-c3ccc(Br)cc3)c[n+]3c2CCc2ccc4cccnc4c2-3)cc1	none
CS(=O)(=O)c1ncc(Cl)c(C(=O)N2CCN(c3cccc(Cl)c3)CC2)n1	none (no result: A-T KAP1 phos, TSG101-PTAP inh, S-ASM inh)
O=C(NCc1ccncc1)c1ccc(Oc2ccccc2)cc1	TRPV1 ag 91
O=C(c1ccc(-n2c(SCc3cccc(F)c3)nc3ccccc3c2=O)cc1)N1CCOCC1	TRPV1 ag 87
Oc1ccc(Br)cc1C1C=C(c2ccc3c(c2)OCO3)NC(c2ccc(F)c(Br)c2)N1 (stereo not drawn)	none (no result: A-T KAP1 phos, TSG101-PTAP inh, S-ASM inh)
COc1ccc(CCN(C)C2CCCN(S(=O)(=O)c3ccc(C)cc3)C2)cc1OC (stereo not drawn)	none
COC(=O)N1C(=O)[C@@](CC(C)C)(c2ccccc2)N1C(=O)OC	A-T KAP1 phos 35µM (no result: TSG101-PTAP inh, S-ASM inh)
Cc1ccc(CN2C(=O)C(CC(C)C)Nc3ncnc(N4CCN(c5ccccn5)CC4)c32)cc1 (stereo not drawn)	TRPV1 ag 81
CC(C)(C)c1ccc(C(=O)Nc2cccnc2)cc1	TRPV1 ag 94
O=C(CSc1nc2ccsc2c(=O)n1-c1ccc(Br)cc1)NCc1ccccc1	none (no result: A-T KAP1 phos, TSG101-PTAP inh, S-ASM inh)
COC(=O)Cc1ccc(NC(=O)c2ccc(C(C)(C)C)cc2)cc1	TRPV1 ag 81 (no result: A-T KAP1 phos)
CCN(CC)CC(O)Cn1c(-c2ccccc2Cl)nc2ccccc21 (stereo not drawn)	A-T KAP1 phos 16µM
S=C(NCc1ccncc1)Nc1ccc(Cl)cc1Cl	TRPV1 ag 80
CCCCNc1ccc2c3c(cccc13)C(=O)N(CCCC)C2=O	A-T KAP1 phos 28µM, TSG101-PTAP inh inconclusive, S-ASM inh inconclusive, TRPV1 ag 92
N=c1oc2c3c4c(cc2cc1C(=O)Nc1ccccc1)CCCN4CCC3	A-T KAP1 phos 16µM, TSG101-PTAP inh inconclusive, TRPV1 ag 84
CCOc1cccc(/C=C/c2ccc3cccc(O)c3n2)c1O	none
CCCCCCSc1ccc(-c2nc3ccccn3c2NCCCC)cc1	A-T KAP1 phos 40µM, TRPV1 ag inconclusive
CCCCCCSc1cc(-c2nc3cnccn3c2NCc2ccccc2)ccc1OC	A-T KAP1 phos 18µM
Cc1c(C(=O)Nc2cccnc2)oc2ccc(Br)cc12	TRPV1 ag 91
Fc1ccc(CNC(=S)Nc2ccc(Cl)cc2Cl)cc1	TRPV1 ag 88
Cc1cc(C(=O)N/N=C/c2cccc([N+](=O)[O-])c2)c(C)n1-c1ccccc1	TRPV1 ag 89
O=c1oc2c(CN3CCCCC3)c(O)ccc2cc1-c1nc2ccccc2[nH]1	TSG101-PTAP inh inconclusive, TRPV1 ag 85
CCN(c1ccccc1)S(=O)(=O)c1c(-c2ccc(C)cc2)csc1C(=O)OC	none (no result: A-T KAP1 phos, TSG101-PTAP inh, S-ASM inh)
Cc1nn(C)c(C)c1N1C(=O)c2cccc3c(N)ccc(c23)C1=O	TSG101-PTAP inh inconclusive, TRPV1 ag 93
COC(=O)N1C(=O)[C@](c2ccccc2)(C2CCCCC2)N1C(=O)OC	TRPV1 ag inconclusive
O=C(Nc1ccccc1)C1C(c2ccccc2)C1(Cl)Cl (stereo not drawn)	TRPV1 ag 84
Cc1cc(Cl)ccc1NC(=S)NCc1ccccc1	TRPV1 ag inconclusive
COc1cccc(NC(=O)C2CCC(CNC(=O)[C@@H]3Cc4ccccc4CN3)CC2)c1 (stereo partly drawn)	none
Cc1cc(=O)oc2c3c(cc(OCC(=O)NCc4ccncc4)c12)OC(C)(C)CC3	TRPV1 ag inconclusive
O=C(Nc1cccnc1)c1cc2c(ccc3ccccc32)o1	TRPV1 ag inconclusive (no result: A-T KAP1 phos)
COc1ccc(C(CNC(=O)C(Cc2ccccc2)NC(N)=O)N(C)C)cc1 (stereo not drawn)	A-T KAP1 phos 0.89µM
O=C(Nc1ccc(Nc2ccccc2)cc1)c1ccc(Cl)cc1	none (no result: A-T KAP1 phos, TRPV1 ag, TRPV1 potentiator)
C=CCSc1nc2ccccc2n1C(=O)/C=C/c1cc(OC)c(OC)c(OC)c1	none (no result: A-T KAP1 phos)
CCN(CC)C(=O)CN1C(=O)/C(=C/c2ccccc2)SC1=S	none
O=C1C=C(Nc2ccccc2)C(=O)c2ccccc21	none
O=c1oc2c(O)cccc2cc1-c1nc2ccccc2[nH]1	A-T KAP1 phos inconclusive, TSG101-PTAP inh inconclusive, TRPV1 ag 85
O=C(Nc1cccnc1)c1ccc(C(=O)Nc2cccnc2)cc1	none
CCCCNc1c(-c2ccc(-c3cccc(Cl)c3)cc2)nc2ccccn12	A-T KAP1 phos inconclusive
COc1cc2c(cc1OC)CN(C(=O)/C=C/c1cc(OC)c(OC)c(OC)c1)CC2	A-T KAP1 phos 3.2µM
COC(=O)N1C(=O)[C@@](c2ccccc2)(C2CCCC2)N1C(=O)OC	A-T KAP1 phos 25µM
CC(C)c1ccc(/C=N\NC(=O)c2ccc(Cn3cccn3)o2)cc1	TRPV1 ag 82
Cc1ccc(-n2nc(C)c3c(C)c(CCC(=O)NCc4ccco4)c(C)nc32)cc1	TRPV1 ag 82
COc1ccc(CNC(=S)NCc2ccc(Cl)cc2)cc1OC	TRPV1 ag 97
O=C1CN(CC(=O)N2CCOCC2)c2ccccc2O1	A-T KAP1 phos 28µM, TRPV1 potentiator inconclusive (no result: TSG101-PTAP inh, S-ASM inh)
COCCN(C(=S)Nc1c(C)cccc1C)C(C)c1ccco1 (stereo not drawn)	A-T KAP1 phos 20µM
COc1ccc(-c2cc(C(=O)Nc3cccc(Cl)c3)no2)cc1	A-T KAP1 phos 10µM
Cc1c(C(=O)Nc2cccc(S(=O)(=O)N3CCOCC3)c2)oc2ccc(Br)cc12	none (no result: TRPV1 ag, TRPV1 potentiator)
COc1ccc([C@]23Cc4cc(OC)c(OC)cc4C(O2)c2c(c4ccccc4oc2=O)O3)cc1	none (no result: TSG101-PTAP inh, S-ASM inh)
Cc1c(-c2cccs2)[n+](=O)c2c(n1[O-])CCCC2	none
CC1=CC(=C(C#N)c2nc3ccccc3s2)C=C(C)N1CC1CCCO1 (stereo not drawn)	TSG101-PTAP inh inconclusive, TRPV1 ag inconclusive
Cc1cccc(N2CCN(CC(=O)NCc3ccc(Cl)cc3)CC2)c1C	TRPV1 ag 83
COc1cc(NC(=O)NCC2CCN(Cc3ccccc3C)CC2)cc(OC)c1OC	none
COC(=O)C1=C(C)N(Cc2ccccc2)C(=NCC2CC2)N[C@H]1c1ccc(Br)cc1	none (no result: TSG101-PTAP inh, S-ASM inh)
